Measurements: the supplement of paper PMC11732987, “Enantioselective OTUD7B fragment discovery through chemoproteomics screening and high-throughput optimisation” (Communications Chemistry, 2025)

Key:
Test in all cases: log2 ratio of Biotin-Ahx-Ub-VS probe labelling (fragment/DMSO); higher = less target engagement (more negative = stronger competition), active = hit call of the paper (q ≤ 0.05, log2 ratio ≤ -1)
Details in all cases: compound concentration: 200 uM; treatment time: 3 h
[1] = target: T1, USP19 (UniProt O94966)
T1 sequence (whole entry): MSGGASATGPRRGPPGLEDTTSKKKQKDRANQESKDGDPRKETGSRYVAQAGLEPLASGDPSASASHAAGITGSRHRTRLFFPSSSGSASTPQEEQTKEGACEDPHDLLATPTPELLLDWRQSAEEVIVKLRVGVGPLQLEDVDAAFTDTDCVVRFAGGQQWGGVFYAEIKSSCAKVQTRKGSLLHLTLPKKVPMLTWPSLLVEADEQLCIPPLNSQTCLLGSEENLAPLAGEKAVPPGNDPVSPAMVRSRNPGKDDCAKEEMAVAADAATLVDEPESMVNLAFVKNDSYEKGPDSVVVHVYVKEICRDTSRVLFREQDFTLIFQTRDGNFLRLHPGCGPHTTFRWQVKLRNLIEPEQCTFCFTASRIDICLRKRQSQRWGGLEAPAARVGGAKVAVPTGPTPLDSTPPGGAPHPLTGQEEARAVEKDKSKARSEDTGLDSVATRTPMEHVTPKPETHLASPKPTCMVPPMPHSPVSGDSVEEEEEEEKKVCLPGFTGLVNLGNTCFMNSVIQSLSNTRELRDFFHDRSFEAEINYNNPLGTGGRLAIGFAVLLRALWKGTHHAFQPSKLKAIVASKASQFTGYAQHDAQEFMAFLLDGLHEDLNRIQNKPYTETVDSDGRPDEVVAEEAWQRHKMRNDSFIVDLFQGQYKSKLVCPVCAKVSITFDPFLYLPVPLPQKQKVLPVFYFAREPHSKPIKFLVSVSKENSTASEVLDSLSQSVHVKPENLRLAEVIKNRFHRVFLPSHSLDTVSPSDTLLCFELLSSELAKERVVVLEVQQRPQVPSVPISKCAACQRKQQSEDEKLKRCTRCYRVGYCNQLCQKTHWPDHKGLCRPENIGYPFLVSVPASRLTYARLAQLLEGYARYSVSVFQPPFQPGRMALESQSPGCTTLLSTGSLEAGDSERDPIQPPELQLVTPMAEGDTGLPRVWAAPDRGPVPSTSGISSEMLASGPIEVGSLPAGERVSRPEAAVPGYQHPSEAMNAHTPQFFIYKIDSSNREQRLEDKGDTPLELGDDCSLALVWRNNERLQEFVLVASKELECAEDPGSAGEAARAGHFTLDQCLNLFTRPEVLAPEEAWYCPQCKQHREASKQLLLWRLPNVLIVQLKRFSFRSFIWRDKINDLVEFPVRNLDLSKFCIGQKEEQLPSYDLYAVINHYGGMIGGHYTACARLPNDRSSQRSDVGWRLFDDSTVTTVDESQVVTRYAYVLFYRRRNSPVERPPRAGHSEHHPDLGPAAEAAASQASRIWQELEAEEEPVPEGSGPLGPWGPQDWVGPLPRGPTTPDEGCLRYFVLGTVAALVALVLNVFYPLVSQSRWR
How it was run: (§1)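 Fragment (200 µM) or vehicle was incubated for 3 h with triplicate HEK293T lysate samples of 495 µg, which were then treated with Biotin-Ahx-Ub-VS at 0.5 µM final for 1 h. Labelled DUBs were enriched on NeutrAvidin, digested with LysC and trypsin, and analysed by diaPASEF LC-MS/MS. Values are average log2 fragment/vehicle ratios from an unpaired t-test on global-median-normalised Spectronaut label-free quantities, using proteins with ≥2 unique peptides.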

[2] = target: USP24 (UniProt Q9UPU5)
How it was run: as §1

[3] = target: T2, USP25 (UniProt Q9UHP3)
T2 sequence (whole entry): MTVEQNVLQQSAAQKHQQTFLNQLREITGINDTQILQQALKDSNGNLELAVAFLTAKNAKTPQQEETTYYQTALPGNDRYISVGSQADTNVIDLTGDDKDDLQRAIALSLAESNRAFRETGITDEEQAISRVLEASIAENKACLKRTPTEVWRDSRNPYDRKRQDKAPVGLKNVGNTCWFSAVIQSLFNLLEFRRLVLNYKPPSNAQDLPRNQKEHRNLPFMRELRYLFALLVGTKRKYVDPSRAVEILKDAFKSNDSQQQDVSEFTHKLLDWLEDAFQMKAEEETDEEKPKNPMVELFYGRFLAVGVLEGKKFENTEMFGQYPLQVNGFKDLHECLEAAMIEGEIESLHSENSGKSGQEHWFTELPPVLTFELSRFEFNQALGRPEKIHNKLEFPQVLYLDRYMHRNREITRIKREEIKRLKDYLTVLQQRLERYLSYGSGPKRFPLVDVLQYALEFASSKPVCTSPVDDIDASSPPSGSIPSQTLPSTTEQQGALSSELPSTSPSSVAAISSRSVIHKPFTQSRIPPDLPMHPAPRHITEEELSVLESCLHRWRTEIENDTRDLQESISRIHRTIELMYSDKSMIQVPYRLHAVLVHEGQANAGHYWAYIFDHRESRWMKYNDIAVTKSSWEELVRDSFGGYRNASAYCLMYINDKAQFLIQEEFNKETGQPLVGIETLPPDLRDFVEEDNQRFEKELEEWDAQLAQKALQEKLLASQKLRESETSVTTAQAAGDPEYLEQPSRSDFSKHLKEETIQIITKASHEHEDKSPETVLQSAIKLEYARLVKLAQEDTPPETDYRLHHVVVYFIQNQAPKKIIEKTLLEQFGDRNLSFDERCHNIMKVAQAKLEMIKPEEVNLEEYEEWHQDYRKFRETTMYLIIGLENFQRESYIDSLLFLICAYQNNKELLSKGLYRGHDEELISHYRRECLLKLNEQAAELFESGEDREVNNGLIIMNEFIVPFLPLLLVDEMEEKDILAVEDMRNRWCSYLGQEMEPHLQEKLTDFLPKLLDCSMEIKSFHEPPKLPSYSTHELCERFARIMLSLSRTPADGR
How it was run: as §1

[4] = target: T3, USP28 (UniProt Q96RU2)
T3 sequence (whole entry): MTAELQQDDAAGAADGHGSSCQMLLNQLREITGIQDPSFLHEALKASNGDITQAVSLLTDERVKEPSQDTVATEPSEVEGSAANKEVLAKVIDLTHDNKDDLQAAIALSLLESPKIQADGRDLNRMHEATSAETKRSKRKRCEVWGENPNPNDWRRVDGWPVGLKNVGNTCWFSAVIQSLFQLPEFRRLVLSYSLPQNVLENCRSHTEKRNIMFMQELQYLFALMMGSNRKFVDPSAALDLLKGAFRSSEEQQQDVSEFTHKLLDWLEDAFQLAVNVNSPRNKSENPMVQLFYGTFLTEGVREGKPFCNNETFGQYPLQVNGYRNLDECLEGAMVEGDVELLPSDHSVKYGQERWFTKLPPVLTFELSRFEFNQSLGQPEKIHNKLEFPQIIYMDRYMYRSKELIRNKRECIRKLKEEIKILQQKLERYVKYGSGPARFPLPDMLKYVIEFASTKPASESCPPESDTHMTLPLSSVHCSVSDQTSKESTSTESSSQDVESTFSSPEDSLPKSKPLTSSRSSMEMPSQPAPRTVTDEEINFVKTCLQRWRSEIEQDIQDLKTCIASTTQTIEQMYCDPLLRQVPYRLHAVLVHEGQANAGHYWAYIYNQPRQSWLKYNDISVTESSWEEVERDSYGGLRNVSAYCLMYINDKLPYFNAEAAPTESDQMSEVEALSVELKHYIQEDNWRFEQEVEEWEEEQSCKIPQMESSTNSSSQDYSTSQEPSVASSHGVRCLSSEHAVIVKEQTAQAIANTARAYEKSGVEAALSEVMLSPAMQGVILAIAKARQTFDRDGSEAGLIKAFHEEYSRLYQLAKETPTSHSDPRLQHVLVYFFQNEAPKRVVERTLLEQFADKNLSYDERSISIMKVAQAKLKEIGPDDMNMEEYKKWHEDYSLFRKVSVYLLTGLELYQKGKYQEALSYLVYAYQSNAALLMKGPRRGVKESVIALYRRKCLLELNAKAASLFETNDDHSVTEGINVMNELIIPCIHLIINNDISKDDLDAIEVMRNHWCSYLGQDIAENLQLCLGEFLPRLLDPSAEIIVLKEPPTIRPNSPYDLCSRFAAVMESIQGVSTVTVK
How it was run: as §1

Measured: log2 ratio of Biotin-Ahx-Ub-VS probe labelling

Chain of USP24 (Q9UPU5 whole entry): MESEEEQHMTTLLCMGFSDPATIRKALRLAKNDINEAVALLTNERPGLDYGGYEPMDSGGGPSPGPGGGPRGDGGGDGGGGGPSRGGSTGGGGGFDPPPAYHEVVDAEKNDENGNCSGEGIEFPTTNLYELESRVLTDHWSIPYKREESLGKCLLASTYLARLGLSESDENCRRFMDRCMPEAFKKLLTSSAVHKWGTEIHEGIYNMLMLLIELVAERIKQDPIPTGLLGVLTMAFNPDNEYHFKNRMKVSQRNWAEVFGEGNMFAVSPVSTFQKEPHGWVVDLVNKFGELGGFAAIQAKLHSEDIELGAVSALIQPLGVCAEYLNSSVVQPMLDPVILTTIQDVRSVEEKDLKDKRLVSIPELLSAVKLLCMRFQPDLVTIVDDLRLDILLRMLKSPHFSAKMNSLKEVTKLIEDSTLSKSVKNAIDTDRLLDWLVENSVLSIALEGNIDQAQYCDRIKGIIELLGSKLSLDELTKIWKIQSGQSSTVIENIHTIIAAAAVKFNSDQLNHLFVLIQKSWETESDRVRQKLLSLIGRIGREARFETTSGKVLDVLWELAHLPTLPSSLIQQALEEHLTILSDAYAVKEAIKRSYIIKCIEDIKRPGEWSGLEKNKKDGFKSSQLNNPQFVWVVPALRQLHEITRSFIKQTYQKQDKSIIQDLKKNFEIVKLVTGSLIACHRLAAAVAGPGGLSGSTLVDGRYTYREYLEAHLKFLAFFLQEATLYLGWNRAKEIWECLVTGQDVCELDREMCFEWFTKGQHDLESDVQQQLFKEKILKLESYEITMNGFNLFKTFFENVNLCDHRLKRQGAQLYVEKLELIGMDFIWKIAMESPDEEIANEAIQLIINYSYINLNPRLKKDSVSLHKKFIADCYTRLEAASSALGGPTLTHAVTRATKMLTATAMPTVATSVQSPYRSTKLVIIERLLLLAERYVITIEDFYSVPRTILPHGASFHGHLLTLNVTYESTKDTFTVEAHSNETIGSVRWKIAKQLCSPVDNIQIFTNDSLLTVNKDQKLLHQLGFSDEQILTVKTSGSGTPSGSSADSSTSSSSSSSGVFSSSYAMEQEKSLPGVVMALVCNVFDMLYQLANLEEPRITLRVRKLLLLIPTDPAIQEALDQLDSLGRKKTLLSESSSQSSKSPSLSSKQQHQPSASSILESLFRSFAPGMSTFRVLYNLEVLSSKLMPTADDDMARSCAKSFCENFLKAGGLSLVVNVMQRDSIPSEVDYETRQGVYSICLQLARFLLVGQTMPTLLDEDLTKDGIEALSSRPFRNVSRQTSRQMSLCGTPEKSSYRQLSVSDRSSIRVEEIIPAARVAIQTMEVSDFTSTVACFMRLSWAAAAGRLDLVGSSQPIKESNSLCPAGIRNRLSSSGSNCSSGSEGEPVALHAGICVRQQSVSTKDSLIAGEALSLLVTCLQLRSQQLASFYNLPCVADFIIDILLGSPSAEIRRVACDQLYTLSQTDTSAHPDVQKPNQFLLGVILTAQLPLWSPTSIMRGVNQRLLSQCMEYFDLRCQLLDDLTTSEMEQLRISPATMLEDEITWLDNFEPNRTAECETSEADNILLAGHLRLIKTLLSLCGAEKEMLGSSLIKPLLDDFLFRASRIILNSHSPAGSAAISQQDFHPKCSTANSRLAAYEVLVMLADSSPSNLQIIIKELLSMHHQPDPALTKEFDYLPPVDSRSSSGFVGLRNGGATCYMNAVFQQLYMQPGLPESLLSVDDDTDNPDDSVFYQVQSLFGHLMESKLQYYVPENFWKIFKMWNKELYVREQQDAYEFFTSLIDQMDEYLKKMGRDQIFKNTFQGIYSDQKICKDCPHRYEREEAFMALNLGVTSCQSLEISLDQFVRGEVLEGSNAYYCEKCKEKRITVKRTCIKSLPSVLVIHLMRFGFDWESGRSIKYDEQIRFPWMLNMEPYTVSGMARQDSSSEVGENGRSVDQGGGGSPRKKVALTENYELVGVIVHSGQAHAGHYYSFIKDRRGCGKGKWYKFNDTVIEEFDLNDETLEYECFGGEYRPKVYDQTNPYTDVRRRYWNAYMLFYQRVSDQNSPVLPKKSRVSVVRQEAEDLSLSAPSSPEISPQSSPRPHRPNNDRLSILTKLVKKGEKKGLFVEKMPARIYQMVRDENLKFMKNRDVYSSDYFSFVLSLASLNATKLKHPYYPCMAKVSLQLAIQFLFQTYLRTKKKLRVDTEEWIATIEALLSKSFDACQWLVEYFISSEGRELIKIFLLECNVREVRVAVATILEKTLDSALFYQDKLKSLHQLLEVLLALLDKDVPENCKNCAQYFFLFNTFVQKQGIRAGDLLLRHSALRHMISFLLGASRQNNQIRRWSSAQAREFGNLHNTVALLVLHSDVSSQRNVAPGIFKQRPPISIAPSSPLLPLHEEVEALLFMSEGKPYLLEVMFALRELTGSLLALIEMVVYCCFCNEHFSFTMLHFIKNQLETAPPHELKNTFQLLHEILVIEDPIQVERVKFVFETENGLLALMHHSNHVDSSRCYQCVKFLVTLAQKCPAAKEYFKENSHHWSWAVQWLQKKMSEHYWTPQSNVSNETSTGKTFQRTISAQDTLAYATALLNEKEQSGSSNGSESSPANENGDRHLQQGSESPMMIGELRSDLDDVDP

CC(C)n1nccc1NC(=O)CCl
inactive: [1] -0.0967 | [2] -0.207 | [3] -0.514 | [4] -0.651
